# Measured values reported in PubChem BioAssay.
# Where “and” joins values, the source holds several entries; their conditions need not be identical. Identical values can stand only once. Inconclusive results are not listed. Calls of active or inactive are those of the source. Unless noted, the rule behind the calls is not given here.
# Key:
# [1] = liver-stage malaria parasite growth inhibition, primary screen, cell-based, HepG2, luciferase luminescence, HepG2 viability (AID 624349; in the data active = parasite load remaining mostly below about 12%, no sharp cut-off; inactive = mostly above about 10%;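 note: 100% = mean of DMSO negative control wells on the same plate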); details: P. berghei liver stage in HepG2, luciferase luminescence, concentration not given here; parasite load remaining: stronger effect = lower value; viability: measured here: HepG2 viability without parasites
# [2] = differential killing of epithelial or mesenchymal cells, primary screen, imaging, PC-3E GFP, TEM4-18 mCherry, co-culture (AID 1345086;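 active = compounds killing one labelled cell type while sparing the other, by normalised counts and ratio limits, not self-fluorescent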;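 for all read-outs here: cells exposed to compound for 72 h before imaging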;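 for red/green cell ratio (normalised): normalised mesenchymal count divided by normalised epithelial count so high means epithelial killing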); details: imaging cell counts, at 1 µM; for red/green cell ratio (normalised): actives lie on both sides
# [3] = sensitizers of A549 cells to miR-34 induction, primary screen, imaging, A549 dox-inducible miR-34, nuclei and caspase counts (AID 1347080;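 active = compounds whose cell count with miR-34 switched on is under 0.7 times the count with it off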); details: A549 miR-34 inducible, Hoechst nuclei count, 48 h
# [4] = biological target: NAD(+) hydrolase SARM1 (Homo sapiens) (UniProt Q6SZW1); test: SARM1 TIR NADase inhibitors, cell lysate, NAD-Glo luminescence (AID 1508614;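 active = compound whose remaining NAD level is above about 45 nM, limit read from the data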;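 note: higher remaining NAD means stronger inhibition of SARM1 NADase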); details: SAM-TIR HEK293T lysate NADase, at 1 µM, stronger effect = higher value
# NAD(+) hydrolase SARM1 (Homo sapiens), sequence (Q6SZW1 whole entry, looked up): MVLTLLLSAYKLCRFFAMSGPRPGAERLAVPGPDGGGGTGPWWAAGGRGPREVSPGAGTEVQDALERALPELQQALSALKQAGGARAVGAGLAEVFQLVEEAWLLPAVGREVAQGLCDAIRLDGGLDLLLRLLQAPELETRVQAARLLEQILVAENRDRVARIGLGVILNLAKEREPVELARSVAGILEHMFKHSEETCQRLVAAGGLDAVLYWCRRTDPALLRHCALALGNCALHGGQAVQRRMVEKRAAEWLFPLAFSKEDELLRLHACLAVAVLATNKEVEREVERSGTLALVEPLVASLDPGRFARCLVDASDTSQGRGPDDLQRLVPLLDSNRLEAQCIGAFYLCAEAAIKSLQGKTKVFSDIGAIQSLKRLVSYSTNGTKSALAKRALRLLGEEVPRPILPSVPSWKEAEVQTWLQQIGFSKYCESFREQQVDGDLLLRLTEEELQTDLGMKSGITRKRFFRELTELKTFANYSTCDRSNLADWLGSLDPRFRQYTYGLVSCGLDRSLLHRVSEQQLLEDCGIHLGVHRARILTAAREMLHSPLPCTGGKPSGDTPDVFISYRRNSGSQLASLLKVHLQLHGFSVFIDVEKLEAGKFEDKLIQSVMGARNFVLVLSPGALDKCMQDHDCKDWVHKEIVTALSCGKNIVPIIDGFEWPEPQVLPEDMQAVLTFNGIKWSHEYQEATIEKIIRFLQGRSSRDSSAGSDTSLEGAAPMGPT
# [5] = circadian clock period modulators, cell-based, LOPAC library, luminescence reporter (AID 2774); details: circadian reporter cells, at 7 µM, actives lie on both sides;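 note: values are relative to mean of DMSO wells on each plate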
# [6] = test system: Hepatitis C virus NS3 helicase; test: HCV NS3 helicase inhibitors, primary screen, biochemical, fluorescence polarization, LOPAC1280 library (AID 687035; in the data active = inhibition above about 37%); details: Purified HCV NS3 helicase, Cy5-dT15 ssDNA binding fluorescence polarization; stronger effect = higher value; concentration not given here
# [7] = Cy5 fluorescence quenching or enhancement artefacts, artefact control for HCV NS3 helicase inhibitor project, biochemical, LOPAC1280 (AID 687037); details: Cy5-DNA-NS3h complex fluorescence interference counterscreen
# [8] = test system: Aerobactin synthetase IucA (Klebsiella pneumoniae); test: IucA aerobactin synthetase inhibitors, biochemical, Tocris library, absorbance (AID 1345561); details: purified IucA enzyme assay, absorbance (OD) read-out; stronger effect = lower value;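 tested at 8 µM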;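 note: 100% = enzyme without compound and 0% = no enzyme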
# [9] = test system: Aerobactin synthetase IucA (Klebsiella pneumoniae, hypervirulent); test: IucA enzyme inhibition, biochemical, LOPAC library, absorbance readout (AID 1346212); details: IucA enzyme assay, absorbance (OD) readout; stronger effect = lower value;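 tested at 8 µM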;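 note: 100% = no compound wells and 0% = no enzyme wells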
# [10] = phospholipid biosynthesis inhibitors in animal cells, primary screen, cell-based, LOPAC library, screen 4 (AID 1347384); details: phospholipid biosynthesis inhibition screen, at 10 µM
# [11] = survival rescue of mitochondrial mutant cells in low glucose, primary screen, MELAS cybrids, Rieske KO mouse fibroblasts, CellTiter-Glo (AID 1508586;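 active = mean z-score across replicates of 1.96 or higher in either the MELAS or the Rieske mutant cell line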;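 note: z relative to plate mean and SD of compound and empty wells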)
# [12] = viability rescue of complex I mutant cybrids, primary screen, cell-based, galactose medium, ATP luminescence (AID 1645843;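 active = z-score of at least 1.8 in each of two replicates, scored against plate mean and spread of sample wells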;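 note: positive z means more ATP and so rescue of galactose-driven cybrid death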); details: complex I mutant cybrid cells, 72 h, stronger effect = higher value
# [13] = hESC survival regulators, cell-based (AID 493140); details: human embryonic stem cell survival screen; stronger effect = higher value;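 note: cells exposed to compounds for four days before counting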
# [14] = growth inhibition of DIPG glioma cells, dose response, cell-based, SU-DIPG-XIII, MIPE4.0, CellTiter-Glo, qHTS (AID 1347061; cut-off not given, nearly all actives have AC50 up to about 37 µM;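 note: cells exposed to compound for 48 hours before readout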); details: SU-DIPG-XIII viability, CellTiter-Glo ATP luminescence
# [15] = growth inhibition of DIPG glioma cells, dose response, cell-based, JHH-DIPG-1, MIPE4.0, CellTiter-Glo, qHTS (AID 1347062; cut-off not given, nearly all actives have AC50 up to about 27 µM); details: JHH-DIPG-1 viability, CellTiter-Glo ATP luminescence
# [16] = growth inhibition of DIPG glioma cells, dose response, cell-based, SU-DIPG-XIII, MIPE5.0, CellTiter-Glo, qHTS (AID 1347064; cut-off not given, nearly all actives have AC50 up to about 23 µM); details: SU-DIPG-XIII viability, CellTiter-Glo ATP luminescence
# [17] = viability loss in pontine glioma line – cell-based, SU-DIPG-XXV, MIPE5.0, CellTiter-Glo, qHTS, dose response (AID 1347065; cut-off not given, nearly all actives have AC50 up to about 26 µM;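 note: cells exposed to compound for 48 hours before ATP readout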); details: CellTiter-Glo ATP luminescence
# [18] = JHH-DIPG-1 glioma cell viability, MIPE5.0 library, CellTiter-Glo luminescence, qHTS (AID 1347067; cut-off not given, nearly all actives have AC50 up to about 26 µM;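 note: cells exposed to compound for 48 hours before readout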); details: JHH-DIPG-1 glioma viability, CellTiter-Glo ATP luminescence
# [19] = SU-DIPG-XXV glioma cell viability, MIPE5.0 library, qHTS (AID 1347068; cut-off not given, nearly all actives have IC50 up to about 30 µM)
# [20] = inhibitors of Cryptococcus chitosan production, flow cytometry, Cibacron Brilliant Red staining (AID 1347148); details: Cryptococcus neoformans chitosan, stronger effect = lower value; at 10 µM unless noted;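 note: compound exposure lasted three days at 37 degrees C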
# [21] = measured here: epithelial PC-3E GFP cell survival
# [22] = measured here: mesenchymal TEM4-18 mCherry cell survival
# [23] = measured here: relative caspase fold change +Dox/-Dox
# [24] = measured here: total cells with miR-34 induction, stronger effect = lower value
# [25] = measured here: total cells without miR-34 induction
# [26] = stronger effect = lower value, cell number ratio, induced over uninduced
smiles,measurement,setting,value
O=C(O)CCCO,parasite load remaining,[1],64.2% (inactive)
same,viability,[1],92.7%
same,red/green cell ratio (normalised),[2],1 (inactive)
same,normalised cell number,[2]; [21],0.91
same,normalised cell number,[2]; [22],0.91
same,fold change,[3]; stronger effect = lower value,0.926 (inactive)
same,fold change,[3]; [23],0.797
same,cell count,[3]; [24],11100
same,cell count,[3]; [25],11900
same,remaining NAD,[4],10 nM (inactive)
S=C(NC1CCCCC1)N1CCC(c2cnc[nH]2)CC1,period change,[5],-1.93 h (inactive)
same,inhibition,[6],-3% (inactive)
same,fluorescence ratio (interference),[7],0.9 (inactive)
same,remaining activity,[8],89.7% (inactive)
same,remaining activity,[9],99.4% (inactive)
same,fold change,[3]; stronger effect = lower value,0.921 (inactive)
same,fold change,[3]; [26],0.93 (inactive)
same,fold change,[3]; [23],1.06 and 0.678
same,cell count,[3]; [24],8920 and 7940
same,cell count,[3]; [25],9690 and 8540
same,outcome,[10],inactive
same,z-score,"[11]; MELAS cybrid survival, CellTiter-Glo 48 h, stronger effect = higher value",0.603 (inactive)
same,z-score,"[11]; Rieske KO mouse fibroblast survival, CellTiter-Glo 72 h",0.478
same,z-score,[12],-0.46 (inactive) and -0.595 (inactive)
O1[As]2O[As]3O[As]1O[As](O2)O3,parasite load remaining,[1],61.8% (inactive)
same,viability,[1],103%
same,red/green cell ratio (normalised),[2],0.77 (inactive)
same,normalised cell number,[2]; [21],1.19
same,normalised cell number,[2]; [22],0.92
same,fold change,[3]; stronger effect = lower value,0.844 (inactive)
same,fold change,[3]; [23],2.16
same,cell count,[3]; [24],11700
same,cell count,[3]; [25],13900
c1ccc2sc(C3(N4CCCCC4)CCCCC3)cc2c1,period change,[5],-0.2 h (inactive)
same,inhibition,[6],-3% (inactive)
same,fluorescence ratio (interference),[7],1 (inactive)
same,remaining activity,[8],107% (inactive)
same,remaining activity,[9],110% (inactive)
same,fold change,[3]; stronger effect = lower value,0.986 (inactive)
same,fold change,[3]; [26],0.965 (inactive)
same,fold change,[3]; [23],1.78 and 0.772
same,cell count,[3]; [24],8350 and 7790
same,cell count,[3]; [25],8470 and 8070
same,outcome,[10],inactive
same,z-score,[12],-1.48 (inactive) and -1.21 (inactive)
NCCc1c[nH]c2ccc(C(N)=O)cc12,period change,[5],-0.055 h (inactive)
same,inhibition,[6],-3% (inactive)
same,fluorescence ratio (interference),[7],1 (inactive)
same,remaining activity,[8],111% (inactive)
same,remaining activity,[9],90% (inactive)
same,fold change,[3]; stronger effect = lower value,0.977 (inactive) and 0.883 (inactive)
same,fold change,[3]; [23],1.26 and 0.923
same,cell count,[3]; [24],10000 and 7810
same,cell count,[3]; [25],10300 and 8850
same,outcome,[10],inactive
same,z-score,[12],0.31 (inactive) and 0.705 (inactive)
C/C(O)=C(\C#N)C(=O)Nc1cc(Br)ccc1Br,period change,[5],0.265 h (inactive)
same,survival,[13],124 (inactive)
same,inhibition,[6],1% (inactive)
same,fluorescence ratio (interference),[7],1 (inactive)
same,remaining activity,[8],116% (inactive)
same,remaining activity,[9],112% (inactive)
same,outcome,[14],inactive
same,outcome,[15],inactive
same,outcome,[16],inactive
same,outcome,[17],inactive
same,outcome,[18],inactive
same,outcome,[19],inactive
same,fold change,[3]; stronger effect = lower value,1.11 (inactive) and 0.867 (inactive)
same,fold change,[3]; [23],0.986 and 2.29
same,cell count,[3]; [24],5190 and 8220
same,cell count,[3]; [25],4660 and 9480
same,fold fluorescence,[20],3.51 [at 138.9 µM] (inactive)
same,z-score,[12],2.97 (active)
